# Results reported in PubChem BioAssay.
# Activity calls are given as the source filed them. Unless noted, the rule behind the calls is not given here.
# Legend:
# [1] = system: Wnt5a (protein binding on small-molecule microarray); experiment: small molecules binding Wnt5a protein – biophysical, small-molecule microarray, 635/667 nm fluorescence, primary screen (AID 1142); settings: 635 nm fluorescence, higher = more signal;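 note: fluorescence read at 667 nm with signal to noise per printed feature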
# [2] = ATP-based viability of Huh7 replicon cells – cell-based, CellTiter-Glo luminescence, basal, 48 h, cytotoxicity control for HCV replication inhibitor project, primary screen (AID 1143); settings: higher = more signal, called active from +8 up or from −8 down;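 note: Huh7 hepatoma cells carrying a hepatitis C replication reporter with no stimulus; test concentration not given here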
# [3] = Pseudomonas biofilm growth suppression – PAO1 strain, BacTiter-Glo luminescence, LB-PBS, primary screen (AID 1144); settings: P. aeruginosa PAO1 biofilm, 12 h, higher = more signal
# [4] = basal CRE-LacZ reporter activity in PC12 – cell-based, unstimulated, primary screen (AID 1145); settings: no forskolin, luminescence, 4.5 h, higher = more signal, called active from +8 up or from −8 down
# [5] = forskolin-driven CRE-LacZ activity in PC12 – cell-based, CRE-LacZ reporter, forskolin-stimulated, primary screen (AID 1146); settings: luminescence, 4.5 h, higher = more signal, called active from +8 up or from −8 down;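 note: PC12 cells with 6xCRE LacZ reporter stimulated by forskolin 10 µM; beta-galactosidase reporter signal reflecting CREB driven transcription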
# [6] = molecular target: Streptavidin (Streptomyces avidinii) (UniProt P22629); experiment: compounds binding control protein streptavidin – biophysical, small-molecule microarray, 635/667 nm fluorescence, artefact control for SMM compound annotation, primary screen (AID 1147); settings: higher = more signal;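 note: signal reflects streptavidin binding to arrayed compounds as a control protein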
# [7] = probe aInhba binding on compound microarray – biochemical, small-molecule microarray, 635/667 nm fluorescence, primary screen (AID 1148); settings: higher = more signal;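 note: score merges 667nm spot fluorescence with signal-to-noise for antibody binding to printed compounds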
# [8] = molecular target: Torsin-1A (Homo sapiens) (UniProt O14656); experiment: TOR1A wild-type binding on microarray – cell lysate, small-molecule microarray, lysate, 635/667 nm, primary screen (AID 1149); settings: COS7 hTOR1A-WT lysate, 635 nm fluorescence, higher = more signal
# [9] = molecular target: Torsin-1A (Homo sapiens) (UniProt O14656); experiment: torsin A mutant lysate binding on microarrays – cell lysate, small-molecule microarray, COS7 lysate, 635/667 nm fluorescence, primary screen (AID 1150); settings: COS7 hTOR1A mutant lysate, 635 nm fluorescence, higher = more signal;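 note: score pools 667 nm emission and signal to noise measuring lysate protein binding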
# [10] = system: Sonic hedgehog protein (Shh); experiment: Sonic hedgehog microarray binding compounds – biochemical, small-molecule microarray, 635/667 nm fluorescence, primary screen (AID 1151); settings: 635 nm fluorescence, higher = more signal;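 note: Shh protein binding to compounds spotted on small-molecule microarray slides; score combines spot fluorescence intensity with signal-to-noise across triplicate slides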
# [11] = optical density shifts of acrAB sulA E. coli – strain DRC41, OD650, 48 h, E. coli filamentation inducer project, primary screen (AID 1152); settings: higher = more signal, called active from +8 up or from −8 down;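 note: E. coli MC1000 strain DRC41 lacking acrAB efflux pump and sulA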
# [12] = probe aLefty1 binding on compound microarray – biochemical, small-molecule microarray, 635/667 nm fluorescence, primary screen (AID 1153); settings: higher = more signal;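 note: score merges spot fluorescence with signal-to-noise ratio from the scanned slide images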
# [13] = plasmodial surface anion channel blockers, osmotic lysis – cell-based, P. falciparum Indochina, OD700, 1 h, primary screen (AID 1154); settings: P. falciparum Indochina infected RBC osmotic lysis, higher = more signal, called active from +8 up or from −8 down
# [14] = plasmodial surface anion channel blockers, osmotic lysis – cell-based, P. falciparum Indochina, OD700, 2 h, primary screen (AID 1155);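 note: lysis reports solute entry through the parasite surface anion channel PSAC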; settings: P. falciparum Indochina infected erythrocytes, higher = more signal, called active from +8 up or from −8 down
# [15] = changes in parasitized red cell lysis, either direction – P. falciparum Indochina, OD700, 3 h, PSAC antagonist project, primary screen (AID 1156); settings: P. falciparum-infected erythrocytes, osmotic lysis, higher = more signal, called active from +8 up or from −8 down
# [16] = plasmodial surface anion channel blockers, osmotic lysis – cell-based, P. falciparum Indochina, OD700, 18 h, primary screen (AID 1157); settings: P. falciparum Indochina infected erythrocytes, osmotic lysis OD700, 18 h; higher = more signal, called active from +8 up or from −8 down
# [17] = S6 kinase pathway phospho-S6 level changes – cell-based, A549, cytoblot, luminescence, serum-stimulated, primary screen (AID 1158); settings: 5 h, higher = more signal;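 note: serum-stimulated A549 lung adenocarcinoma cells; signal is phosphorylated S6 detected by cytoblot immunostaining with HRP secondary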
# [18] = molecular target: NADPH oxidase 2 (Homo sapiens) (UniProt P04839); experiment: compounds shifting NOX2 Amplex Red fluorescence – cell-based, HEK293-NOX2, PMA-stimulated, NOX inhibitor project, primary screen (AID 1159); settings: 45 min, higher = more signal, called active from +8 up or from −8 down; note: test concentration not given here
# [19] = molecular target: NADPH oxidase 4 (Homo sapiens) (UniProt Q9NPH5); experiment: compounds shifting NOX4 Amplex Red fluorescence – cell-based, HEK293-NOX4, tetracycline-induced, NOX inhibitor project, primary screen (AID 1160); settings: HEK293-NOX4, Amplex Red H2O2 fluorescence, 45 min; higher = more signal, called active from +8 up or from −8 down
# [20] = molecular target: NADPH oxidase 5 (Homo sapiens) (UniProt Q96PH1); experiment: compounds shifting NOX5 Amplex Red fluorescence – cell-based, HEK293-NOX5, NOX inhibitor project, primary screen (AID 1161); settings: HEK293-NOX5, ionomycin, 45 min, higher = more signal
# Chain of NADPH oxidase 5 (Homo sapiens) (Q96PH1 whole entry, looked up): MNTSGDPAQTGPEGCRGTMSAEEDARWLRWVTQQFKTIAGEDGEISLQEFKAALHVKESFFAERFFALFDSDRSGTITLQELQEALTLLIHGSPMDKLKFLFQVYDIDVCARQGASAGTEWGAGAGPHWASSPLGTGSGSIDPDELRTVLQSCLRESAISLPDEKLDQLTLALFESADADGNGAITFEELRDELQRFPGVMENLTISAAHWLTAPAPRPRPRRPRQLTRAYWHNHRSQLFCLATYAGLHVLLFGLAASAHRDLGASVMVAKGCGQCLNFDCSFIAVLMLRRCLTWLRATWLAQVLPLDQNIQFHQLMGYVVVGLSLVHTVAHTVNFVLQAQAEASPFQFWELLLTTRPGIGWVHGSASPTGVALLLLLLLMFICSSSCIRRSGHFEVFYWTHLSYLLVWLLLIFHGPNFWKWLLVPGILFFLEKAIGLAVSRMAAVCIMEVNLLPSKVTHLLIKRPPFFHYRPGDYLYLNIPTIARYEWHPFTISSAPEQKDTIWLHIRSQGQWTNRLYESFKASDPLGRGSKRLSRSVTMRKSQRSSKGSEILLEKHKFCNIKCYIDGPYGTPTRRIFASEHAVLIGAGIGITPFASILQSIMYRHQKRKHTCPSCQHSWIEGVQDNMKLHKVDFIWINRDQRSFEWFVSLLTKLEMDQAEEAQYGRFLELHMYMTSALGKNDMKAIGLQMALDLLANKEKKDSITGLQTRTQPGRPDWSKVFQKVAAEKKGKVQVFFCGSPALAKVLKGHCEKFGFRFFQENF
# Chain of NADPH oxidase 4 (Homo sapiens) (Q9NPH5 whole entry, looked up): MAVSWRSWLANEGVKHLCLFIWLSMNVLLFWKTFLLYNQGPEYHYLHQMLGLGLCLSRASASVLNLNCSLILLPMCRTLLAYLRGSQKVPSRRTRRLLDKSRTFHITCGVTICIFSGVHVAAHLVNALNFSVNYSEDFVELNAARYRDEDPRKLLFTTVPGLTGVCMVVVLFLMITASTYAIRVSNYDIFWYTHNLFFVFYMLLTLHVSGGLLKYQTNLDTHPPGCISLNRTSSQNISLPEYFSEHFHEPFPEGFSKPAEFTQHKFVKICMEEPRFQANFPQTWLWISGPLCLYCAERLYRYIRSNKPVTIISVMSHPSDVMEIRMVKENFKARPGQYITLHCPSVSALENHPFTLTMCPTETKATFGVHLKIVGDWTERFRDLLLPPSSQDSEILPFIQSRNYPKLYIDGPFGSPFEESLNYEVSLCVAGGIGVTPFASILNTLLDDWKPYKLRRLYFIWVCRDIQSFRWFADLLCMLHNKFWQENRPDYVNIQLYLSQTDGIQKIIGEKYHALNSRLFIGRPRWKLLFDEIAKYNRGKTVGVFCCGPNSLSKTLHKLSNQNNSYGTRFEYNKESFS
# Chain of Streptavidin (Streptomyces avidinii) (P22629 whole entry, looked up): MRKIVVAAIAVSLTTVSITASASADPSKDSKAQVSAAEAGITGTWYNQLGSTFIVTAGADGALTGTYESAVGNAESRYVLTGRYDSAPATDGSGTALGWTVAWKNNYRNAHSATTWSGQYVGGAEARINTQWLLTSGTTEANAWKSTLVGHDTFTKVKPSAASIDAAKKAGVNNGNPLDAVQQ
# Chain of Torsin-1A (Homo sapiens) (O14656 whole entry, looked up): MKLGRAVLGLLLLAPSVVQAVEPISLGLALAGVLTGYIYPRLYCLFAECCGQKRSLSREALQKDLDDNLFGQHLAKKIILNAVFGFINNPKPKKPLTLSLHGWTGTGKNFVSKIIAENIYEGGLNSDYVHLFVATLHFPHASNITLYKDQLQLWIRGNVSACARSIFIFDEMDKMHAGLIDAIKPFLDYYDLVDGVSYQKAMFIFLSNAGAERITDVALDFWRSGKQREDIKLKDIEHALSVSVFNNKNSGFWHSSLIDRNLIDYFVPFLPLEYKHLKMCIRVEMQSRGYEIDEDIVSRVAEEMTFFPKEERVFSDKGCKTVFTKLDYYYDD
# Chain of NADPH oxidase 2 (Homo sapiens) (P04839 whole entry, looked up): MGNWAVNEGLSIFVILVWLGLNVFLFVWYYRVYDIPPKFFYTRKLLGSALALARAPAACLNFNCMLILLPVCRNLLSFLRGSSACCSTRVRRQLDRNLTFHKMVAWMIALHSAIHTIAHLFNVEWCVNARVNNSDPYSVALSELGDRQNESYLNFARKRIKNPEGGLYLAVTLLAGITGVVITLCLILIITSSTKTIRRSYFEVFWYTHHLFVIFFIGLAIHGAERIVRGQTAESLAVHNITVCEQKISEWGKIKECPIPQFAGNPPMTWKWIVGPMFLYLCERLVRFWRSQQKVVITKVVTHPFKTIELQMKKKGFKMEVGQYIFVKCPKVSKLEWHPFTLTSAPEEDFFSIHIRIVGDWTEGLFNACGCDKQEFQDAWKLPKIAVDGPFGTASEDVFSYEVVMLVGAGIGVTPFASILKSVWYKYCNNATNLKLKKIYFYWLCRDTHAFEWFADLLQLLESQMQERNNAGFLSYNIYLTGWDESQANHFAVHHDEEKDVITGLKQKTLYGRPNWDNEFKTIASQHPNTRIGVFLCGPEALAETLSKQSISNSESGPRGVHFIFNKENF
Compound,composite z-score [1],z-score [2],z-score [3],z-score [4],z-score [5],composite z-score [6],composite z-score [7],composite z-score [8],composite z-score [9],composite z-score [10],z-score [11],composite z-score [12],z-score [13],z-score [14],z-score [15],z-score [16],z-score [17],z-score [18],z-score [19],z-score [20]
C=CC[C@@H]1C=CC(ON=C(C)C)[C@@H](CO)O1 (stereo not given in full),-0.174,0.28 (inactive),0.0414 (inactive),-1.13 (inactive),-0.92 (inactive),0.543,0.0357,0.193,-0.611,-0.117,-1.85 (inactive),-0.147,0.42 (inactive),0.81 (inactive),-0.316 (inactive),0.195 (inactive),-0.0323,-0.202 (inactive),-0.173 (inactive),0.264
CCOC(=O)[C@H](Cc1ccccc1)NC(=O)CCC1CC(OC(=O)NCc2ccc3c(c2)OCO3)CC2(CCCC(COC(=O)NCCOc3ccccc3)O2)O1 (stereo not given in full),0.0544,-0.464 (inactive),-1.09 (inactive),-0.793 (inactive),-0.361 (inactive),0.411,-0.177,0.662,0.184,1.6,0.0897 (inactive),-0.239,-1.84 (inactive),0.179 (inactive),-0.0818 (inactive),0.0514 (inactive),-0.138,0.339 (inactive),0.519 (inactive),0.653
CO[C@H]1COC(=O)[C@H](C)COC(=O)[C@@H](OCc2ccccc2)C=C[C@@H]1C,-0.19,-0.108 (inactive),-0.462 (inactive),-0.745 (inactive),-0.786 (inactive),-0.316,-0.273,0.489,0.214,0.307,0.623 (inactive),-0.193,0.345 (inactive),0.0669 (inactive),-0.258 (inactive),0.0584 (inactive),0.893,-0.596 (inactive),0.603 (inactive),0.214
CO[C@H]1COC(=O)[C@H](C)COC(=O)[C@H](C)NC(=O)CC=C[C@H]1C,0.108,-1.34 (inactive),0.598 (inactive),0.611 (inactive),-0.506 (inactive),-0.237,-0.0762,1.26,1.18,1.88,0.25 (inactive),-0.101,0.212 (inactive),0.0618 (inactive),-0.0422 (inactive),-0.186 (inactive),0.0807,1.67 (inactive),0.299 (inactive),-0.42
CC(C)[C@@H](OCc1ccccc1)[C@H](C)CON=C1[C@H]2CCn3c(=O)n(-c4ccccc4)c(=O)n3[C@H]2[C@H](O)[C@@H]2O[C@H]12,0.186,-0.367 (inactive),1.21 (inactive),-0.408 (inactive),1.2 (inactive),0.164,-0.128,0.0645,0.41,0.89,0.352 (inactive),-0.186,0.509 (inactive),-0.116 (inactive),-0.171 (inactive),0.245 (inactive),-0.952,-0.662 (inactive),0.202 (inactive),-0.851
CCN1C(=O)[C@H]2[C@H]3[C@H](O)[C@H](O)CC(=NNC(=O)OCc4ccccc4)[C@H]3CC[C@H]2C1=O,0.038,-0.0436 (inactive),0.877 (inactive),-0.119 (inactive),-0.497 (inactive),0.214,-0.0719,-0.211,0.223,-0.486,-1.89 (inactive),0.0931,1.26 (inactive),0.322 (inactive),0.364 (inactive),0.0338 (inactive),-0.18,0.92 (inactive),0.424 (inactive),0.0659
CCN1C(=O)[C@H]2[C@H]3[C@H](O)[C@H](O)CC(=NO[C@H](C)c4cn([C@@H]5COC[C@H]5O)nn4)[C@@H]3CC[C@H]2C1=O,0.0122,0.654 (inactive),-0.332 (inactive),0.0013 (inactive),0.446 (inactive),0.079,-0.0468,0.174,0.0806,0.0707,-0.712 (inactive),-0.322,2.21 (inactive),0.76 (inactive),0.436 (inactive),0.564 (inactive),-0.582,0.477 (inactive),0.226 (inactive),0.919
COc1ccc(COC(=O)NN=C2C[C@@H](O)[C@@H](O)[C@@H]3[C@@H]4C(=O)N([C@@H](C)c5ccccc5)C(=O)[C@@H]4CC[C@@H]23)cc1,0.251,1 (inactive),-0.253 (inactive),-0.113 (inactive),0.0521 (inactive),0.409,0.0111,0.699,0.388,-0.0113,0.774 (inactive),-0.102,0.823 (inactive),-0.119 (inactive),-0.667 (inactive),-0.0631 (inactive),-0.339,-0.247 (inactive),1.01 (inactive),-0.0473
CC(C)(C)N1C(=O)[C@H]2[C@H]3[C@H](O)[C@H](O)CC(=NOC[C@@H](O)COCc4ccco4)[C@@H]3CC[C@H]2C1=O,0.0983,0.257 (inactive),-0.579 (inactive),1.06 (inactive),0.279 (inactive),-0.276,-0.101,0.334,0.275,-0.633,0.0978 (inactive),0.211,0.693 (inactive),-0.335 (inactive),-0.222 (inactive),-0.261 (inactive),-0.151,0.725 (inactive),-1.96 (inactive),-0.279
